The values below come from ChEMBL document CHEMBL1157539, “Thousands of chemical starting points for antimalarial lead identification” (Nature, 2010).

Common to all, as to format: functional
In assay [1] the test system is Plasmodium falciparum. Description: GSK_TCMDC: Inhibition of Plasmodium falciparum 3D7 in whole red blood cells, using parasite LDH activity as an index of growth. Test compounds present at 2uM.
Assay [2] has as its system Plasmodium falciparum. Description: GSK_TCMDC: Inhibition of Plasmodium falciparum Dd2 in whole red blood cells, using parasite LDH activity as an index of growth. Test compounds present at 2uM.
In assay [3] the test system is HepG2. Description: GSK_TCMDC: Percent inhibition of human HepG2 cell line. Test compounds present at 10uM.

Molecules are shown by their SMILES. Several values for one entry are separate records, joined by “and”; a condition that tells them apart may be missing. Equal entries are not always repeated.

For the compound `CN1CCC(N2CCC(Oc3cccc(C(=O)NCCCC4CCCC4)c3)CC2)CC1`, the Inhibition (usually the drop in the measured response relative to a control, in per cent) in assay [1] was 100%; in assay [2], 48%; in assay [3], 41%.
For `COc1ccc(CNC2CCN(C)CC2)cc1-c1ccc(S(=O)(=O)NCCc2ccccn2)s1.O=C(O)C(F)(F)F`, in that order: 100%, 12% and 6%.
On to `CC1(C)CCC(=Cc2ccc(Cl)cc2)CC1(O)Cn1ccnc1` (stereo not given), for which the Inhibition in assay [1] is given as 99%; in assay [2] it was 74%; in assay [3], 0%.
As to `COc1ccc(CCn2c(=N)c(C(=O)NC3CCCC3)cc3c(=O)n4ccccc4nc32)cc1`, the Inhibition in assay [1] is listed as 99%; in assay [2], 34%; in assay [3] it was 11%.
`COc1ccc(Nc2nc(NCc3ccco3)c3ccccc3n2)cc1.Cl`: the values for the Inhibition in assay [1], in assay [2] and in assay [3] were 99%, 76% and 38%, respectively.
Regarding `CN1CCN(c2nsc3ccc(-c4ccc(NC(=O)Nc5cc(C(F)(F)F)ccc5F)cc4)cc23)CC1.O=C(O)C(F)(F)F`, the Inhibition is 99% in assay [1], 64% in assay [2] and 100% in assay [3].
The like results for `Cc1cccc2nc(-c3cccc(-c4cccc(C(=O)N5CCCCC5CN5CCC(O)C5)c4)c3)[nH]c12` (stereo not given) were, in that order, 89%, 71% and 19%.
The like results for `CC(=O)N/N=C/[C@H](CCc1ccccc1)NC(=O)[C@H](CC(C)C)NC(=O)c1ccc(F)cc1` were, in that order, 95%, 86% and 2%.
For `C=CCN(c1nc(NC)nc(NCc2c(OC)cccc2OC)n1)C1CCCC1`, the Inhibition in assay [1] is on record as 85%; in assay [2], 70%; in assay [3], 18%.
In the case of `CC1CCC(NC(=O)c2nn(-c3ccc(Cl)cc3)c(=O)c3ccccc23)CC1` (stereo not given), the Inhibition in assay [1] is 91%; in assay [2], 67%; in assay [3] it was 3%.
Consider `CC(O)C1CCCCN1C(=O)c1cccc(-c2cccc(-c3nc4cc(F)ccc4[nH]3)c2)c1` (stereo not given), for which the Inhibition in assay [1] is listed as 100%; in assay [2], 99%; in assay [3], 42%.
In the case of `COc1ccc(-c2ccc(CNC(=O)c3ccc(Cl)cc3)c(F)c2)cc1CN1CCCN(C)CC1.O=C(O)C(F)(F)F`, the values for the Inhibition in assay [1], in assay [2] and in assay [3] were 99%, 48% and 25%, respectively.
The like results for `CCN1CCN(c2cc(C)c3cc(NC(=O)c4ccc(OC)c([N+](=O)[O-])c4)ccc3n2)CC1` were, in that order, 100%, 93% and 25%.
`COc1cc(NC2=NS(=O)(=O)c3cc(Cl)ccc3N2C)cc(OC)c1OC.O=C(O)C(F)(F)F`: the figures for the Inhibition in assay [1], in assay [2] and in assay [3] were 100%, 100% and 0%, respectively.
As to `CCCCCCCN1CC[C@@H](CCC(O)c2ccnc3ccc(OC)cc23)[C@@H](CC)C1` (stereo not given in full), the figures for the Inhibition in assay [1], in assay [2] and in assay [3] were 97%, 93% and 34%, respectively.
On to `CCCCCCCN1CC[C@@H](C[C@H](N)Cc2ccnc3ccc(OC)cc23)[C@@H](CC)C1.O=C(O)C(=O)O`, for which the Inhibition in assay [1] came out at 91%; in assay [2], 51%; in assay [3] it was 33%.
As to `COc1ccccc1CCNc1nc(C)cc(N[C@@H](CC(C)C)C(=O)Nc2ccccc2)n1.O=C(O)C(F)(F)F`, the Inhibition is 100% in assay [1], 76% in assay [2] and 16% in assay [3].
As to `CCN(CC)CCN(Cc1ccc(-c2ccc(C(F)(F)F)cc2)cc1)C(=O)Cn1c(CCc2cccc(F)c2F)nc(=O)c2cc(C)ccc21.O=C(O)C(O)C(O)C(=O)O`, the Inhibition in assay [1] is 95%; in assay [2] it was 43%; in assay [3], 19%.
In the case of `Cc1ccc(NC(=O)c2c(C)noc2-c2snnc2C)cc1`, the results for the Inhibition in assay [1], in assay [2] and in assay [3] were 92%, 71% and 1%, respectively.
The like results for `CC(=O)NCCNc1nccc(N2CCc3ncnc(Nc4ccc(OCc5ccccn5)c(Cl)c4)c3C2)n1` were, in that order, 99%, 99% and 0%.
In the case of `CNC(=O)c1ccccc1Nc1nc(Nc2cccnc2)ncc1C.Cl`, the Inhibition in assay [1] amounted to 93%; in assay [2], 90%; in assay [3], 17%.
For `COc1cc(F)c2ncc(F)c([C@@H](O)CN3CCC(NCc4cc5c(cn4)OCCO5)CC3)c2c1.Cl`, the values for the Inhibition in assay [1], in assay [2] and in assay [3] were 100%, 88% and 1%, respectively.
For the compound `COc1ccc(Cn2c(=O)[nH]c3cc(C(=O)NC4CCN(Cc5ccccc5)CC4)ccc3c2=O)cc1`, the Inhibition is 97% in assay [1], 45% in assay [2] and 10% in assay [3].
The like results for `COc1ccc(NC(=O)Nc2nc(-c3ccc(Cl)c(C)c3)cs2)cc1N1CCN(C)CC1.Cl` were, in that order, 99%, 89% and 9%.
For `O=[N+]([O-])c1ccccc1/C=N/Nc1ccnc2ccc(C(F)(F)F)cc12`, the Inhibition was 100% in assay [1], 36% in assay [2] and 6% in assay [3].
For `Fc1cccc(C=NNc2ccnc3cc(Cl)ccc23)c1`, the Inhibition in assay [1] worked out at 99%; in assay [2], 91%; in assay [3], 6%.
For `Cn1nccc1C(=O)NCCNCc1ccc(-c2ccc(-c3nc4cc(F)ccc4[nH]3)cc2)cc1.O=C(O)C(F)(F)F`, in that order: 100%, 98% and 28%.
Regarding `CCCCOc1ccc(CNCCCCCCNCc2ccc(OCCCC)c3ccccc23)c2ccccc12.CS(=O)(=O)O`, the Inhibition in assay [1] was determined as 81%; in assay [2], 49%; in assay [3], 100%.
Take `CCN(CC)CCN(Cc1ccc(-c2ccc(C(F)(F)F)cc2)cc1)C(=O)Cn1c(CCc2ccc(F)cc2)nc(=O)c2ccccc21.O=C(O)C(O)C(O)C(=O)O`: the Inhibition in assay [1] came to 97%; in assay [2], 58%; in assay [3], 42%.
Regarding `CCCCCCCc1c(C)nc2cccc(OC)c2c1O`, the values for the Inhibition in assay [1], in assay [2] and in assay [3] were 95%, 47% and 43%, respectively.
The like results for `O=C(Nc1cc(C(F)(F)F)cc(C(F)(F)F)c1)c1cccc([N+](=O)[O-])c1` were, in that order, 93%, 15% and 23%.
On to `CCc1nc(N)nc(N)c1-c1ccc(Cl)cc1` [PYRIMETHAMINE], for which the Inhibition was 94% and 93% in assay [1]; 0% in assay [2]; 71% and 66% in assay [3].
Regarding `Cc1ccc2oc3cc(-c4nnn[nH]4)ccc3c(=O)c2c1`, the Inhibition in assay [1] is recorded as 97%; in assay [2] it was 96%; in assay [3] it was 2%.
`CC(C)N(C(=O)CSc1nc2cc(Cl)ccc2c(=O)n1Cc1ccccc1)C(C)C`: the Inhibition is listed as 100% in assay [1], 97% in assay [2] and 0% in assay [3].
Take `Cc1nnsc1C(=O)Nc1cccc(-c2csc(-c3nc4ccccc4[nH]3)c2)c1`: the figures for the Inhibition in assay [1], in assay [2] and in assay [3] were 94%, 50% and 51%, respectively.
In the case of `CC1CCCN1Cc1cccc(-c2ccc(C(=O)NCCOc3ccccc3)s2)c1.O=C(O)C(F)(F)F` (stereo not given), the results for the Inhibition in assay [1], in assay [2] and in assay [3] were 83%, 0% and 26%, respectively.
As to `O=C1COc2ccc(CNC3CCC(O)(CCc4ccnc5cc6c(cc45)OCCO6)CC3)nc2N1` (stereo not given), the Inhibition was 92% in assay [1], 0% in assay [2] and 0% in assay [3].
Consider `CC1(C)C(N(O)C(=O)Nc2ccc(Cl)c(Cl)c2)N(c2ccc(Cl)c(Cl)c2)C(=O)N1CCc1ccccc1` (stereo not given), for which the Inhibition was 91% in assay [1], 93% in assay [2] and 10% in assay [3].
With `CC(C)C[C@@H](C(=O)N[C@H](C(=O)Nc1nccs1)C(C)(C)C)[C@H](CCC(F)(F)F)N(O)C=O`, the Inhibition in assay [1] was 97%; in assay [2], 71%; in assay [3], 11%.
As to `CNCC(C)(C)c1nc(-c2ccc(Cl)c(O)c2)c(-c2ccncc2)[nH]1.Cl`, the Inhibition came to 98% in assay [1], 96% in assay [2] and 46% in assay [3].
The like results for `COc1cc2nc(SCC(C)C)n(CCCn3ccnc3)c(=N)c2cc1OC` were, in that order, 99%, 78% and 15%.
Consider `CC(C)(C)c1ccc(C(=O)Nc2ccc3nc4c(c(N)c3c2)CCCC4)cc1.Cl`, for which the Inhibition is 100% in assay [1], 99% in assay [2] and 21% in assay [3].
Turning to `CCCCCCCN1CC[C@@H](CCCc2ccnc3ccc(OC)cc23)[C@@H](CCN)C1.O=C(O)C(=O)O`, the Inhibition in assay [1] was 100%; in assay [2], 11%; in assay [3], 50%.
With `O=C(CNC(=O)c1ccc(O)cc1)Nc1cccc(-c2cccc(-c3nc4cc(C(F)(F)F)ccc4[nH]3)c2)c1`, the Inhibition in assay [1] worked out at 96%; in assay [2], 28%; in assay [3], 63%.
In the case of `CC(CN(C)C)C(=O)Nc1ccc(-c2ccc(-c3nc4cc(F)ccc4[nH]3)cc2)cc1` (stereo not given), the Inhibition in assay [1] worked out at 100%; in assay [2], 95%; in assay [3], 14%.
For the compound `CN(C(=O)Cc1ccc(Cl)cc1)C1CCN(CCCCCNC(=O)/C=C/c2ccc(Cl)c(Cl)c2)CC1`, the Inhibition in assay [1] stood at 83%; in assay [2], 16%; in assay [3] it was 69%.
Regarding `Cc1ccc(OC2CCN(c3ccc(C(=O)NC4CC4)cn3)CC2)cc1`, the Inhibition in assay [1] was 87%; in assay [2], 75%; in assay [3], 11%.
`Cc1[nH]c(C)c(-c2ccc(OCc3cc(C(F)(F)F)cc(C(F)(F)F)c3)nc2)c(=O)c1Cl`: the Inhibition in assay [1] stood at 98%; in assay [2], 96%; in assay [3], 19%.
With `CCN1CCC(N2CCC(C(=O)Nc3cccc(-c4cccc(Cl)c4)c3)CC2)CC1`, the Inhibition in assay [1] is listed as 91%; in assay [2], 82%; in assay [3], 54%.
For the compound `O=C(Nc1cccc(Cl)c1N1CCOCC1)C(Cl)(Cl)Cl`, the figures for the Inhibition in assay [1], in assay [2] and in assay [3] were 96%, 95% and 3%, respectively.
For `Cc1cccc(C=NN=c2cc(C)[nH]c3ccc(F)cc23)n1`, in that order: 95%, 45% and 1%.
For `CCOc1ccccc1C(=O)N1CCc2cc3nccc(N4CCN5CCC[C@H]5C4)c3cc21`, the Inhibition in assay [1] was found to be 100%; in assay [2], 58%; in assay [3], 4%.
As to `COc1cc(CS(C)(=O)=O)ccc1Nc1nccc(-c2c(-c3cccc(NC(=O)c4c(F)cccc4F)c3)nn3ccccc23)n1`, the Inhibition in assay [1] is given as 92%; in assay [2], 71%; in assay [3], 46%.
For the compound `N#Cc1cccc(Nc2ncc3c(-c4cccc(NC(=O)Cc5cccc(Cl)c5)c4)c[nH]c3n2)c1.O=C(O)C(F)(F)F`, the Inhibition in assay [1] was determined as 100%; in assay [2] it was 95%; in assay [3] it was 0%.
`CC(C)c1ccc2c(c1)c(SC(C)(C)C)c(CC(C)(C)C#N)n2Cc1ccc(Cl)cc1`: the values for the Inhibition in assay [1], in assay [2] and in assay [3] were 96%, 95% and 0%, respectively.
For `Cl.c1ccc2c(Nc3ccc(Oc4ccc(Nc5c6ccccc6nc6ccccc56)cc4)cc3)c3ccccc3nc2c1`, in that order: 100%, 99% and 21%.
With `Cc1cc(NC(=O)c2ccco2)ccc1OC1CCN(Cc2ccc(C#N)cc2)CC1.O=C(O)C(F)(F)F`, the Inhibition worked out at 92% in assay [1], 89% in assay [2] and 2% in assay [3].
Regarding `Cc1cc(N2CCC(NS(=O)(=O)c3ccccc3)CC2)nc(Nc2cccc(C#N)c2)n1.O=C(O)C(F)(F)F`, the Inhibition in assay [1] was 93%; in assay [2], 29%; in assay [3], 52%.
As for `COc1cccc(-c2cccc(CNC3CCN(CC4Cn5c(=O)ccc6ccc(F)c4c65)CC3)c2)c1.O=C(O)C(F)(F)F` (stereo not given), the Inhibition in assay [1] is given as 99%; in assay [2], 15%; in assay [3] it was 23%.
On to `COc1ccc(NC(=O)C2c3ccccc3C(=O)N(C3CCCC3)C2c2cccs2)cc1OC` (stereo not given), for which the Inhibition was 90% in assay [1], 96% in assay [2] and 0% in assay [3].
